Experimental data published in PubChem BioAssay AID1159580 (chemical genetic matrix, 2015).
About 2,000 (36%) of roughly 5,500 compounds were called active. Not shown: some 18% with an inconclusive outcome. Cut-off read from the data, not from the text of the source: active = normalized growth mostly below about 0.91 (no sharp cut-off); inconclusive = no clear call, values can overlap the other calls; inactive = mostly above about 0.92. This is one part of the list.

Assay: chemical genetic growth profiling, strain panel (AID 1159580);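 note: tested at 20 µM; growth read once vehicle control cultures reached saturation at 30 °C; 1 = growth at the plate median or of vehicle wells; lower values mean less growth of the strain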
Conditions: growth OD

Measured: normalized growth

OC[C@H]1O[C@@H](O[C@@H]2[C@@H](CO)O[C@](O)(CO)[C@H]2O)[C@H](O)[C@@H](O)[C@H]1O
inactive: S. cerevisiae deletion strains, locus YKL009W, strain mrt4, active compounds read low 1 | S. cerevisiae deletion strains, locus YKL068W, active compounds read low 0.987 | S. cerevisiae deletion strains, locus YKL085W, strain MDH1 (second series), active compounds read low 0.976 | S. cerevisiae deletion strains, locus YKL085W, strain MDH1, active compounds read low 0.976 | S. cerevisiae deletion strains, locus YKL160W, strain elf1, active compounds read low 1 | S. cerevisiae deletion strains, locus YKR001C, strain vps1, active compounds read low 1.01 | S. cerevisiae deletion strains, locus YKR026C, strain gcn3, active compounds read low 1.01 | S. cerevisiae deletion strains, locus YKR091W, strain srl3, active compounds read low 1.01 | S. cerevisiae deletion strains, locus YLL001W, strain dnm1, active compounds read low 0.999 | S. cerevisiae deletion strains, locus YLL026W, active compounds read low 1.01 | S. cerevisiae deletion strains, locus YLL041C, strain sdh2, active compounds read low 1.01 | S. cerevisiae deletion strains, locus YLR027C, strain aat2, active compounds read low 1.01 | S. cerevisiae deletion strains, locus YLR039C, strain RIC1, active compounds read low 0.968 | S. cerevisiae deletion strains, locus YLR058C, strain SHM2, active compounds read low 0.986 | S. cerevisiae deletion strains, locus YLR102C, strain apc9, active compounds read low 0.981 | S. cerevisiae deletion strains, locus YLR113W, strain HOG1, active compounds read low 1.02 | S. cerevisiae deletion strains, locus YLR221C, strain rsa3, active compounds read low 1 | S. cerevisiae deletion strains, locus YLR258W, strain gsy2, active compounds read low 0.998 | S. cerevisiae deletion strains, locus YLR262C, strain YPT6 (second series), active compounds read low 1.03 | S. cerevisiae deletion strains, locus YLR262C, strain YPT6, active compounds read low 1.03 | S. cerevisiae deletion strains, locus YLR268W, strain sec22, active compounds read low 0.972 | S. cerevisiae deletion strains, locus YLR320W, strain mms22, active compounds read low 0.996 | S. cerevisiae deletion strains, locus YLR330W, strain CHS5, active compounds read low 0.994 | S. cerevisiae deletion strains, locus YLR342W, strain FKS1 (second series), active compounds read low 0.994 | S. cerevisiae deletion strains, locus YLR342W, strain FKS1, active compounds read low 1.02 | S. cerevisiae deletion strains, locus YLR357W, strain rsc2, active compounds read low 0.995 | S. cerevisiae deletion strains, locus YLR370C, strain arc18, active compounds read low 1.02 | S. cerevisiae deletion strains, locus YLR371W, strain rom2, active compounds read low 0.974 | S. cerevisiae deletion strains, locus YLR384C, strain iki3, active compounds read low 1.01 | S. cerevisiae deletion strains, locus YLR418C, strain cdc73, active compounds read low 0.954 | S. cerevisiae deletion strains, locus YML016C, strain PPZ1, active compounds read low 0.993 | S. cerevisiae deletion strains, locus YML032C, strain rad52, active compounds read low 0.988 | S. cerevisiae deletion strains, locus YML120C, strain ndi1, active compounds read low 0.99 | S. cerevisiae deletion strains, locus YML124C, strain tub3, active compounds read low 1 | S. cerevisiae deletion strains, locus YMR058W, strain fet3, active compounds read low 1.01 | S. cerevisiae deletion strains, locus YMR078C, strain ctf18, active compounds read low 0.959 | S. cerevisiae deletion strains, locus YMR125W, strain sto1, active compounds read low 0.996 | S. cerevisiae deletion strains, locus YMR129W, active compounds read low 1.01 | S. cerevisiae deletion strains, locus YMR205C, strain PFK2, active compounds read low 1.03 | S. cerevisiae deletion strains, locus YMR223W, strain ubp8, active compounds read low 0.962 | S. cerevisiae deletion strains, locus YMR231W, strain pep5, active compounds read low 1.01 | S. cerevisiae deletion strains, locus YMR307W, strain GAS1, active compounds read low 1 | S. cerevisiae deletion strains, locus YNL067W, strain RPL9B, active compounds read low 1 | S. cerevisiae deletion strains, locus YNL071W, strain lat1, active compounds read low 1.01 | S. cerevisiae deletion strains, locus YNL183C, strain NPR1, active compounds read low 0.959 | S. cerevisiae deletion strains, locus YNL209W, strain ssb2, active compounds read low 1 | S. cerevisiae deletion strains, locus YNL233W, strain BNI4, active compounds read low 0.989 | S. cerevisiae deletion strains, locus YNL248C, strain rpa49, active compounds read low 1.03 | S. cerevisiae deletion strains, locus YNL250W, strain rad50, active compounds read low 0.954 | S. cerevisiae deletion strains, locus YNL271C, strain bni1, active compounds read low 0.966 | S. cerevisiae deletion strains, locus YNL298W, strain CLA4, active compounds read low 0.975 | S. cerevisiae deletion strains, locus YNL307C, strain MCK1, active compounds read low 0.972 | S. cerevisiae deletion strains, locus YNL322C, strain KRE1 (second series), active compounds read low 1.02 | S. cerevisiae deletion strains, locus YNL322C, strain KRE1, active compounds read low 0.996 | S. cerevisiae deletion strains, locus YNR049C, strain mso1, active compounds read low 1.01 | S. cerevisiae deletion strains, locus YNR052C, strain pop2, active compounds read low 0.979 | S. cerevisiae deletion strains, locus YOL006C, strain TOP1, active compounds read low 0.965 | S. cerevisiae deletion strains, locus YOL012C, strain htz1 0.596 | S. cerevisiae deletion strains, locus YOL147C, strain pex11, active compounds read low 0.982 | S. cerevisiae deletion strains, locus YOR001W, strain rrp6, active compounds read low 1 | S. cerevisiae deletion strains, locus YOR061W, strain CKA2, active compounds read low 0.985 | S. cerevisiae deletion strains, locus YOR069W, strain VPS5, active compounds read low 0.989 | S. cerevisiae deletion strains, locus YOR070C, strain gyp1, active compounds read low 1 | S. cerevisiae deletion strains, locus YOR080W, strain dia2, active compounds read low 1.01 | S. cerevisiae deletion strains, locus YOR083W, strain WHI5, active compounds read low 0.989 | S. cerevisiae deletion strains, locus YOR106W, strain vam3, active compounds read low 1.02 | S. cerevisiae deletion strains, locus YOR136W, strain idh2, active compounds read low 0.981 | S. cerevisiae deletion strains, locus YOR144C, strain elg1, active compounds read low 0.98 | S. cerevisiae deletion strains, locus YOR184W, strain ser1, active compounds read low 0.971 | S. cerevisiae deletion strains, locus YOR231W, strain MKK1, active compounds read low 0.98 | S. cerevisiae deletion strains, locus YOR265W, strain rbl2, active compounds read low 1.01 | S. cerevisiae deletion strains, locus YOR270C, strain vph1, active compounds read low 1.06 | S. cerevisiae deletion strains, locus YOR290C, strain snf2, active compounds read low 0.992 | S. cerevisiae deletion strains, locus YOR316C, strain cot1, active compounds read low 0.976 | S. cerevisiae deletion strains, locus YPL051W, strain arl3, active compounds read low 1.01 | S. cerevisiae deletion strains, locus YPL078C, strain atp4, active compounds read low 1.01 | S. cerevisiae deletion strains, locus YPL106C, strain sse1, active compounds read low 1 | S. cerevisiae deletion strains, locus YPL240C, strain hsp82, active compounds read low 1.03 | S. cerevisiae deletion strains, locus YPL241C, strain CIN2, active compounds read low 0.998 | S. cerevisiae deletion strains, locus YPL256C, strain CLN2, active compounds read low 0.957 | S. cerevisiae deletion strains, locus YPR119W, strain clb2, active compounds read low 0.978 | S. cerevisiae deletion strains, locus YPR141C, strain kar3, active compounds read low 0.968 | S. cerevisiae deletion strains, locus YPR163C, strain tif3, active compounds read low 0.972 | S. cerevisiae deletion strains, locus YPR167C, strain met16, active compounds read low 0.985 | S. cerevisiae deletion strains, strain wtn01, active compounds read low 0.967 | S. cerevisiae strains, strain wild type, active compounds read low 0.999
